Data on 20 molecules can be found in PubChem BioAssay (NCATS).

Records with an inconclusive call do not appear. Where a call stands in place of a potency, no number is given. The source made the active and inactive calls. Calls follow the shape of the dose curve; as a rule, active = well fitted inhibition curve with a large enough effect; inconclusive = small, poorly fitted or top-dose-only effect; inactive = no such curve, though single readings can be large or run the other way.
Potency is read from the fitted curve at half-maximal effect.

The nature of the experiment: Counterscreen qHTS for small molecule stabilizers of the endoplasmic reticulum resident proteome: GLuc-NoTag assay (AID 1508627). The settings on record: Gaussia luciferase NoTag secretion counterscreen, luminescence, thapsigargin 100 nM for final 4 h; series mostly up to 76.4 µM. The source says: Assay Provider: Brandon K. Harvey Ph.D.
National Institute on Drug Abuse, National Institutes of Health, Baltimore, MD
Endoplasmic reticulum (ER) dysregulation is associated with human pathologies including neurodegenerative, cardiovascular, muscular, and diabetic conditions. Maintenance of ER calcium is critical for functions of the ER and its depletion can lead to loss of ER resident proteins, in a process termed exodosis. Therapeutic compounds capable of attenuating the redistribution of ER proteins under pathological conditions may slow or stop disease progression. To identify such compounds, we performed a quantitative high-throughput screen (qHTS) using the SERCaMP assay, which monitors secretion of ER resident proteins triggered by calcium depletion.
SERCaMP was initially developed as a reporter of ER calcium homeostasis using a Gaussia luciferase with a modified signal peptide and carboxy-terminus (GLuc-SERCaMP), modifications that confer secretion of the reporter in response to ER calcium depletion (Henderson et al., 2014). The assay was used to screen 9,501 compounds, including a collection of drugs approved by the FDA (US), EMA (EU), NHI (Japan), and HC (Canada) regulatory agencies (Huang et al., 2011). Since the SERCaMP reporter reflects the exodosis phenomenon (Trychta et al., 2018a), compounds identified in the screen have the potential to prevent exodosis by different mechanisms such as stabilizing ER calcium or augmenting ERS retrieval.
1. Henderson, M.J., Wires, E.S., Trychta, K.A., Richie, C.T., and Harvey, B.K. (2014). SERCaMP: a carboxy-terminal protein modification that enables monitoring of ER calcium homeostasis. Mol Biol Cell 25, 2828-2839.
2. Huang, R., Southall, N., Wang, Y., Yasgar, A., Shinn, P., Jadhav, A., Nguyen, D.T., and Austin, C.P. (2011). The NCGC pharmaceutical collection: a comprehensive resource of clinically approved drugs enabling repurposing and chemical genomics. Sci Transl Med 3, 80ps16.
3. Trychta, K.A., Back, S., Henderson, M.J., and Harvey, B.K. (2018a). KDEL Receptors Are Differentially Regulated to Maintain the ER Proteome under Calcium Deficiency. Cell Rep 25, 1829-1840 e1826.
SEQUENCE No. (1, 2, 3, etc.); […] (e.g., Cells, Incubation, Reagent, etc.); VALUE and DESCRIPTION.
1; Reagent; 5 uL; 1000 SH-SY5Y cells per wells
3; Compound; 23 nL; Control inhibitor / compound library
5; Reagent; 100 nM; Thapsigargin
7; Reagent; 1 uL; 0.5x coelenterazine
8; Detection; Luminescence; ViewLux imaging system
NOTES (numbers refer to sequence above)
1; SH-SY5Y human neuroblastoma cells stably expressing the constitutively secreted GLuc (SH-SY5Y-GLuc-NoTag) cells were seeded in 1,536 well white tissue culture treated plates (Corning, Cat# 7464) in DMEM-high glucose-sodium pyruvate (ThermoFisher Scientific, Cat #10569) supplemented with 10% bovine growth serum (Hyclone), 10 U/ml penicillin (Gibco), 10 ug/ml streptomycin (Gibco), and 20 mM HEPES.
2; Assay plates were incubated for 5 hour at 37C in a humidified incubator containing 5% CO2.
4; Cells were then incubated for 19 hours at 37C, 5% CO2.
5; Thapsigargin was added at 100 nM to deplete ER calcium stores.
6; Cells were incubated for 4 hour (37 °C, 5% CO2)
7; Gaussia luciferase in the medium was measured by adding 1 ul of 0.5x coelenterazine (final concentration 0.07x) prepared in Gaussia Luciferase Glow Assay Buffer (Pierce), without addition of the Cell Lysis Buffer Reagent.
8; Luminescence was measured using a ViewLux CCD imaging system (Perkin Elmer) equipped with clear filters. […] The same controls were also used for the calculation of the Z' factor, a measure of assay quality control, as previously described (Zhang et al., 1999). For the initial validation of activity in the SERCaMP assays, hits from the primary screen were assayed again at 11-concentrations (1.3 nM - 76.6 uM). SH-SY5Y-GLuc-SERCaMP cells were assayed for ER Ca2+ depletion as outlined above.
1. Zhang, J.H., Chung, T.D., and Oldenburg, K.R. (1999). […]
(The purpose of a counterscreen is to sort out artefacts and off-target activity.)
Regarding `COc1cc(C(=O)OCCCN2CCCN(CCCOC(=O)c3cc(OC)c(OC)c(OC)c3)CC2)cc(OC)c1OC`, the Potency result is “inactive”.
`NC(=Nc1ccccc1)Nc1ccccc1`: the Potency result is “inactive”.
Next, `CCCCNc1ccc(C(=O)OCCN(C)C)cc1`: “inactive”; `CCN(CC)CCCN(c1ccccc1)C1Cc2ccccc2C1`: “inactive”.
Regarding `OC(CCN1CCCCC1)(c1ccccc1)C1CCCCC1` (stereo not given), the Potency result is “inactive”.
Next, `CN1CCN(C2=Nc3ccccc3Oc3ccc(Cl)cc32)CC1`: “inactive”.
Next, `c1cc(CN2CCCCC2)cc(OCCCNc2nc3ccccc3s2)c1`: “inactive”; `Cc1nc2sccn2c(=O)c1CCN1CCC(=C(c2ccc(F)cc2)c2ccc(F)cc2)CC1`: “inactive”; `CN(C)CC[C@@H](c1ccc(Br)cc1)c1ccccn1`: “inactive”.
For `CCc1cccc(N(C)C(N)=Nc2cccc3ccccc23)c1` the value was 39.8 µM (active).
Take `CCOC(=O)c1cnc2c(cnn2CC)c1NN=C(C)C`: the Potency result was “inactive”.
Next, `CN(C)C/C=C(/c1ccc(Br)cc1)c1cccnc1`: “inactive”.
For `OCCN1CCN(CCCN2c3ccccc3C=Cc3ccccc32)CC1` the value was “inactive”.
As for `CCC(=O)c1ccc2c(c1)N(CCCN(C)C)c1ccccc1S2`, the Potency result was “inactive”.
On to `CCCC(C(=O)OCCN(CC)CC)(c1ccccc1)c1ccccc1`, for which the Potency is 17.8 µM (active).
For `C(=C\c1ccccc1)/CN1CCN(C(c2ccccc2)c2ccccc2)CC1` the value was “inactive”; for `CN1C[C@H](C(=O)N[C@]2(C)O[C@@]3(O)[C@@H]4CCCN4C(=O)[C@H](Cc4ccccc4)N3C2=O)C[C@@H]2c3cccc4[nH]cc(c34)C[C@H]21`, “inactive”; for `CC1=C(C)C(=O)C(CCCCC#CCCCC#CCO)=C(C)C1=O`, “inactive”.
Turning to `CN(C)CC/C=C1\c2ccccc2COc2ccccc21`, the Potency entry is “inactive”.
Take `O=C(O)CN(CCN(CC(=O)O)CC(=O)O)CCN(CC(=O)O)CC(=O)O`: the Potency entry was “inactive”.
